# About 83,000 compounds went through this panel and 20% of them were active in at least one assay; those are over-represented in the sample as a whole.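 For each line, cells grew in 96-well plates with the test compound present at a single concentration for 48 hours.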 A number with no mark means an inactive call. Activity calls are given as the source filed them. How the source made its calls: active means growth percent below 10; inactive means the rest.
# Key:
# Experiment in all cases: NCI-60 one-dose screen, 48 h (100 = growth as untreated, 0 = no growth, -100 = all killed)
# HCT-15 colon = conditions: 10 µM unless noted
# HT29 colon = conditions: 10 µM unless noted
# SNB-75 CNS = conditions: 10 µM unless noted
# SNB-19 CNS = conditions: 10 µM unless noted
# U251 CNS = conditions: 10 µM unless noted
# PC-3 prostate = conditions: 10 µM unless noted
# SK-MEL-5 melanoma = conditions: 10 µM unless noted
# UACC-62 melanoma = conditions: 10 µM unless noted
# LOX IMVI melanoma = conditions: 10 µM
# SK-MEL-28 melanoma = conditions: 10 µM unless noted
# SK-MEL-2 melanoma = conditions: 10 µM unless noted
# EKVX NSCLC = conditions: 10 µM unless noted
# SN12C renal = conditions: 10 µM unless noted
# UO-31 renal = conditions: 10 µM unless noted
# TK-10 renal = conditions: 10 µM unless noted
# ACHN renal = conditions: 10 µM unless noted
# CAKI-1 renal = conditions: 10 µM unless noted
# A498 renal = conditions: 10 µM unless noted
# CCRF-CEM leukemia = conditions: 10 µM unless noted
# MOLT-4 leukemia = conditions: 10 µM unless noted
Structure (SMILES),growth (HCT-15 colon),growth (HT29 colon),growth (SNB-75 CNS),growth (SNB-19 CNS),growth (U251 CNS),growth (PC-3 prostate),growth (SK-MEL-5 melanoma),growth (UACC-62 melanoma),growth (LOX IMVI melanoma),growth (SK-MEL-28 melanoma),growth (SK-MEL-2 melanoma),growth (EKVX NSCLC),growth (SN12C renal),growth (UO-31 renal),growth (TK-10 renal),growth (ACHN renal),growth (CAKI-1 renal),growth (A498 renal),growth (CCRF-CEM leukemia),growth (MOLT-4 leukemia)
Cc1cc(C(N)=O)cc(C)c1C(=O)OCCCl,111%,106%,100%,109%,96.9%,96.8%,101%,102%,97.5%,110%,119%,89.1%,98.3%,86.2%,106%,108%,97.6%,98.8%,112%,95.8%
O=C(Nc1cccc(C(F)(F)F)c1)Oc1ccc(Cl)c2cccnc12,2.21% (active),74.3%,65.9%,46.1%,9% (active),-40.1% (active),34%,32.4%,2.8% (active),58.3%,9.44% (active),-2.85% (active),33.1%,-17.3% (active),72.2%,-2.14% (active),–,78.5%,-15.3% (active),-1.74% (active)
COc1cc([C@@H]2c3cc4c(cc3[C@H](OC3OC5COC(c6ccccc6)OC5C(O)C3O)[C@H]3COC(=O)[C@H]23)OCO4)cc(OC)c1OC (some centres undefined),41.1%,23.2%,75.9%,79.9%,55.8%,8.28% (active),-33.3% (active),79.4%,30.2%,58.3%,2.6% (active),74.7%,41.8%,35.2%,–,32.6%,31%,26.2%,16.2%,-7.44% (active)
CCCCCCCCCCCC[n+]1ccc2ccccc2c1,25%,0.914% (active),-21% (active),-19.8% (active),-53.5% (active),-34.1% (active),-93.7% (active),-62.1% (active),-75% (active),-28.6% (active),-24.7% (active),-4.82% (active),-18.4% (active),-23.8% (active),-46.7% (active),13%,40.9%,77.6%,3.12% (active),-25.9% (active)
COc1ccc(NC(=O)/C(=C/N2C(=O)/C(=C/c3ccc(OC)c(OC)c3)NC2=S)C(C)=O)cc1,80.1%,92.8%,38.1%,73%,57.3%,62.4%,68.9%,53.9%,58.9%,77.2%,87.1%,93.5%,80.8%,54.6%,110%,79.6%,92.3%,87.6%,80.3%,–
Oc1cc(Cl)ccc1Cc1ccc(Cl)cc1O,52%,102%,76.8%,66.1%,52.7%,43.5%,11.7%,32.2%,50.6%,89.3%,66.1%,51.2%,36.2%,46.4%,95.6%,49.4%,92.9%,126%,45.7%,43.5%
O=[N+]([O-])CC(O)c1ccccc1 (centres undefined),96.6%,113%,91.6%,101%,98.7%,94.9%,103%,99.1%,84.5%,108%,120%,113%,101%,96.8%,111%,102%,95.9%,–,104%,98.6%
Nc1cccc2cccc([N+](=O)[O-])c12,105%,106%,81.8%,102%,101%,103%,111%,98.9%,105%,96.4%,98.3%,120%,107%,74.7%,109%,116%,107%,104%,102%,–
C[n+]1ccccc1C[n+]1ccccc1,110%,103%,101%,104%,109%,91.4%,105%,105%,114%,98.3%,94.4%,113%,–,90.5%,98.9%,112%,114%,109%,92.7%,83.6%
